# From PubChem BioAssay AID1445 (SRMLSC, 2008)
# Out of some 220,000 compounds screened, about 910 (0.41%) were called active. Only a selection was taken, and actives are over-represented in it overall. Results with a measured potency or affinity are listed apart. Unmarked numbers belong to inactive results.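 How the source made its calls: active means primary inhibition above the hit cutoff, then over 50% inhibition at one or more dose response concentrations (cut at about 23% in these data, passing the limit was not always enough); inconclusive means conflicting primary data, or primary hits not chosen for dose response; inactive means low primary inhibition, or under 50% at every dose.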
# Biological target: Aminopeptidase N (Plasmodium falciparum (isolate 3D7)) (UniProt O96935)
# Test: P. falciparum M1AAP inhibitors, biochemical, fluorogenic H-Leu-NHMec substrate, 1536-well (AID 1445);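 further: plate controls were DMSO full reaction for no effect and no enzyme background for full effect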
# Conditions: recombinant M1AAP, H-Leu-NHMec fluorogenic kinetic assay
# [1] = at 30 µM, active compounds read high unless noted
# Chain of Aminopeptidase N (Plasmodium falciparum (isolate 3D7)) (O96935 whole entry, looked up): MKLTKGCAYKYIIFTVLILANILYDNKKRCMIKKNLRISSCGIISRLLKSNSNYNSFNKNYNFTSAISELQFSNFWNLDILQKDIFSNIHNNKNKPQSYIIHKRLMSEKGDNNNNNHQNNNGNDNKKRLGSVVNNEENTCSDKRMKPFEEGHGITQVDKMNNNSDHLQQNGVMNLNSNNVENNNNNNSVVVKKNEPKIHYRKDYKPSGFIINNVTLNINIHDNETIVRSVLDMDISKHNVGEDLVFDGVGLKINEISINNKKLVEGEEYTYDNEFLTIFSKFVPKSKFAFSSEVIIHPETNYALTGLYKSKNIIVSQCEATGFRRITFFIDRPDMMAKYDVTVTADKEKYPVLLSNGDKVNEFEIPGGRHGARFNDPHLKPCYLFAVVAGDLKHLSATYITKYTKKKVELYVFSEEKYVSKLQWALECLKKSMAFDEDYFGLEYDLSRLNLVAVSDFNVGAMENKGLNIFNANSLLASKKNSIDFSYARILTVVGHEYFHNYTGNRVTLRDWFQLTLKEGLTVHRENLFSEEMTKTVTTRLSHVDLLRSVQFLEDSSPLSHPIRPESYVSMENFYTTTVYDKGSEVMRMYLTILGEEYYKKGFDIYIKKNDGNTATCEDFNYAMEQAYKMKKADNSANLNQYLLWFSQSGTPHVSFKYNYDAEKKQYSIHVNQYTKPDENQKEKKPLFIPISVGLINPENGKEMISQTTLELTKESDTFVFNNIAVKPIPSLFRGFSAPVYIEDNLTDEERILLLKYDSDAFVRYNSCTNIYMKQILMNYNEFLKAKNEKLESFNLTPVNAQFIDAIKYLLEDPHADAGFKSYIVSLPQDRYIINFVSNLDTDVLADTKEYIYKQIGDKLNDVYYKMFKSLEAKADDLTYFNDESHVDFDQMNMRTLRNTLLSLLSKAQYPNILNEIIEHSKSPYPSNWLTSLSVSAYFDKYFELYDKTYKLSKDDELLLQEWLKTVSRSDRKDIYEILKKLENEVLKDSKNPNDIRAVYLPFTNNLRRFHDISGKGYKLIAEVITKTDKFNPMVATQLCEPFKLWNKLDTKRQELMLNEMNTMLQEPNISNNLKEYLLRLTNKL
structure (smiles),measurement,setting,value
O=C(NCCc1ccc(Cl)cc1)C1CCN(S(=O)(=O)c2ccc(Br)s2)CC1,inhibition,[1],4.81%
N/C(=N\OC(=O)c1cnn(-c2ccccc2)c1C(F)(F)F)c1ccc(C(F)(F)F)cc1,inhibition,[1],13.2%
CS(=O)(=O)N1CCN(c2ccc(NC(=S)NC(=O)c3ccccc3[N+](=O)[O-])cc2)CC1,inhibition,[1],2.8%
CCOc1cccc(OCCOCCn2cnc3ccccc3c2=O)c1,inhibition,[1],0.65%
Cc1ccc(N2C(=O)CC(Sc3nc(-c4ccccc4)c4cc(Cl)ccc4n3)C2=O)c(C)c1 (stereo not given),inhibition,[1],8.91%
NS(=O)(=O)c1ccc(CCNC(=O)C2CCN(S(=O)(=O)c3ccc(Br)s3)CC2)cc1,inhibition,[1],2.64%
CN1CCN(Cc2nc3ccccc3c(=O)n2Cc2nc(-c3ccc4ccccc4c3)cs2)CC1,inhibition,[1],-1.75%
Cc1cccc(-n2cc(CNCCc3nc(C)cc(C)n3)c(-c3cccc(F)c3)n2)c1,inhibition,[1],0.33%
Cc1nn(-c2ccccc2)c(Cl)c1/C=N/Nc1nnc(C)c(=O)[nH]1,inhibition,[1],-2.22%
CC1(CC(=O)N/N=C/c2cc(Br)c(O)cc2O)OCCO1,inhibition,[1],31.5% (active)
O=C(CSc1nc2nc(-c3cccs3)cc(C(F)(F)F)c2c(=O)[nH]1)Nc1ccc(F)c(F)c1,inhibition,[1],12.9%
CN(C)c1nc(-c2ccc([N+](=O)[O-])cc2)cs1,inhibition,[1],4.18%
COc1ccc(-c2csc(NC(=O)c3ccc(OCC(=O)N4CCOCC4)c(OC)c3)n2)cc1OC,inhibition,[1],-0.86%
Cc1cc(C)n(-c2nc3ccccc3nc2N2CCCC2)n1,inhibition,[1],7.98%
COc1ccc(Nc2nc3ccccc3nc2NS(=O)(=O)c2cccs2)cc1,inhibition,[1],10.1%
COc1ccc(N2CCN(CC(=O)N3CCC(C)CC3)CC2)cc1,inhibition,[1],24.4% (active)
O=C(Nc1cccc2cccnc12)c1ccc2c(c1)OCCO2,inhibition,[1],3.45%
CC1CCCCN1C(=O)COc1ccc2ccc(=O)oc2c1 (stereo not given),inhibition,[1],-2.26%
Cn1c(O)c(C=NCC2CCNCC2)c(=O)n(C)c1=O,inhibition,[1],-0.42%
CCn1c(Cc2ccc(OC)cc2)nnc1SCC(=O)NC1CCCCC1,inhibition,[1],5.01%
CN(C)CCNc1oc(/C=C/c2ccccc2)nc1C#N,inhibition,[1],20.7%
CCCN(CCC)C1CC(=O)N(Cc2ccccc2)C1=O (stereo not given),inhibition,[1],4.78%
CCCCC(CCC(=O)Nc1ccccc1C(=O)OCC)C(=O)O (stereo not given),inhibition,[1],0.91%
CCN(CC)S(=O)(=O)c1ccc(C)c(NC(=O)c2cc(C)oc2C)c1,inhibition,[1],3.95%
O=C(O)CCC(=O)N(Cc1ccco1)C1CC(=O)N(c2ccccc2)C1=O (stereo not given),inhibition,[1],7.06%
CCOC(=O)N1CCN(c2c(NCc3ccc(Cl)cc3)c(=O)c2=O)CC1,inhibition,[1],5.09%
CCOC(=O)N1CCN(c2c(NCc3ccccc3OC)c(=O)c2=O)CC1,inhibition,[1],1.73%
COc1ccc(C(=O)N/N=C/c2cc3ccccc3[nH]c2=O)cc1,inhibition,[1],6.42%
COc1cc2ccccc2cc1C(=O)NC(=S)Nc1cccc(C(=O)O)c1C,inhibition,[1],8.01%
COCCNC(=S)N1CCc2cc(OC)c(OC)cc2C1COc1ccc(C(C)C)cc1 (stereo not given),inhibition,[1],15.1%
O=C(Oc1c(CN2CCOCC2)cc(Cl)c2cccnc12)c1ccccc1,inhibition,[1],4.42%
CN1CCN(Cc2cc(Cl)c3cccnc3c2OC(=O)c2cccs2)CC1,inhibition,[1],-1.84%
CCOC(=O)c1cc2c(=O)n3ccccc3nc2n(CCOC)c1=NC(=O)C(C)(C)C,inhibition,[1],16.9%
CCOC(=O)c1cc2c(=O)n3ccccc3nc2n(CCOC)c1=NC(=O)c1ccncc1,inhibition,"at 30 µM, active compounds read high",45.3% (active)
same,inhibition,at 100 µM (top of the series),16.6%
CCOC(=O)c1cc2c(=O)n3ccccc3nc2n(CCCOC)c1=NC(=O)c1ccncc1,inhibition,[1],10.7%
O=C(NCCc1ccccc1)C1CCN(c2nc3ccccc3o2)CC1,inhibition,[1],1.06%
O=S(=O)(c1ccc2c(c1)OCCO2)N1CCC(n2nnc3cc(C(F)(F)F)ccc32)CC1,inhibition,[1],-4.12%
O=S(=O)(c1ccc2c(c1)OCCO2)N1CCC(n2cnc3cc(F)ccc32)CC1,inhibition,[1],2.37%
NC(=O)c1ccccc1N/C=C1\CCCCC1=O,inhibition,[1],10.2%
O=C(NCc1ccc2c(c1)OCO2)C1CCCN(S(=O)(=O)c2cccc3cccnc23)C1 (stereo not given),inhibition,[1],18.6%
CCC(C)(C)NC(=O)CN(Cc1ccccc1Cl)C(=O)CCC(=O)Nc1cc(C)ccn1,inhibition,[1],1.69%
CN(NS(=O)(=O)c1ccc(Cl)cc1)c1ncc(C(F)(F)F)cc1Cl,inhibition,[1],3.99%
COCc1cc(C)n(CC(=O)Nc2ccc(Cl)cc2Cl)c(=O)c1C#N,inhibition,[1],10.9%
Cc1ccc(S(=O)(=O)NC(=O)c2ccc(Br)o2)cc1,inhibition,[1],0.41%
COc1ccc(/C=C2/S/C(=N/S(=O)(=O)Cc3ccccc3)NC2=O)cc1OC,inhibition,[1],12.7%
CCOC(=O)c1c(-c2ccccc2)csc1N1C(=O)Nc2ccccc2N1O,inhibition,[1],17%
COC(=O)C1=NN(C(=O)c2cccc(Cl)c2)C(O)(C(C)(C)C)C1 (stereo not given),inhibition,[1],33.3%
Cc1cccc(C)c1NC(=O)C1C2C=CC(C2)C1C(=O)NCc1ccccn1 (stereo not given),inhibition,[1],15.1%
O=C(N/N=C/c1ccc(Sc2ccccn2)o1)c1cc2ccccc2cc1O,inhibition,[1],33%
CC(C)C[C@H](NC(=O)c1[nH]cnc1C(=O)N[C@@H](C)C(=O)OC(C)(C)C)C(=O)OC(C)(C)C,inhibition,[1],-4.65%
Cc1cc2cc(C(c3nnnn3Cc3ccco3)N3CCc4ccccc43)c(=O)[nH]c2cc1C (stereo not given),inhibition,[1],21.9%
CCC(=O)N1CCCn2c1nc1ccccc12,inhibition,[1],0.87%
COc1ccc(CNC(=O)c2ccccc2SC)cc1,inhibition,[1],-2.23%
Cc1cnc(C(=O)Nc2cccc3cccnc23)cn1,inhibition,[1],24.3% (active)
Cc1cccc(C(=O)Nc2sc(C)c(-c3ccccc3)c2C#N)c1,inhibition,[1],3.54%
Nc1cc(-c2ccccc2)nn1Cc1ccccc1,inhibition,[1],34.3%
CC(=O)N=c1sc2cc(C)ccc2n1C,inhibition,[1],3.39%
COc1ccccc1-c1nn2c(C(F)(F)F)nnc2s1,inhibition,[1],4.63%
C=CCn1c(SCc2nc3ccccc3c(=O)[nH]2)nc2scc(C3CC3)c2c1=O,inhibition,[1],1.15%
